Consider seven compounds from PubChem BioAssay (NCATS).

Assay [1] concerns the target Lysosomal acid glucosylceramidase (Homo sapiens) (UniProt P04062). Description: Glucocerebrosidase-p2 (AID 348; in the data active = potency below about 10 µM; note: potency is the fitted concentration of half-maximal effect). To be noted: purified GBA, blue fluorogenic substrate, 40 min. The method, boiled down:
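Normal human glucocerebrosidase (0.2 nM) with blue fluorogenic substrate (80 uM final) in citrate/phosphate pH 5.9 with 10mM sodium taurocholate, 0.01% tween-20; 40 min RT, NaOH/glycine stop; fluorescence Ex 365/Em 440; AC50 from a titration from 0.6 nM upwards.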

Assay [2] in a line: AP1 Signaling Pathway (AID 357; active = well fitted curve in either direction with a large enough effect, not every such curve was filed as active;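 note: ME-180 reporter cells stimulated with EGF at its EC50 level; % is set by controls: 0 for no effect and ±100 for the full control effect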). To be noted: ME-180 AP-1-bla reporter, EGF-induced, beta-lactamase ratio, 5 h; at 7.69 µM (top of the series) unless noted. In outline: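 A ratiometric CCF4 readout (405 nm excitation; 460 and 530 nm emission) quantified AP-1-driven beta-lactamase in ME-180 cells after 5 h with compound and EC50 EGF; AC50 values were derived for activators and inhibitors.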

The target of assay [3] is Cytochrome P450 1A2 (Homo sapiens) (UniProt P05177). Put plainly: p450-cyp1a2 (AID 410).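 For activity change, negative = inhibition: -100% = full effect of reference inhibitor.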 Note: potency is the fitted concentration of half-maximal effect. The settings on record: recombinant CYP1A2, luciferin-ME demethylation, luminescence; series mostly up to 57 µM. In outline: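 Read-out is luminescence from luciferin produced by CYP1A2 demethylation of Luciferin-ME (100uM, at Km). Detection reagent stopped the 60 min NADPH-dependent reaction; signals were normalized to 57 uM furafylline.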
Chain of Cytochrome P450 1A2 (Homo sapiens) (P05177 whole entry, looked up): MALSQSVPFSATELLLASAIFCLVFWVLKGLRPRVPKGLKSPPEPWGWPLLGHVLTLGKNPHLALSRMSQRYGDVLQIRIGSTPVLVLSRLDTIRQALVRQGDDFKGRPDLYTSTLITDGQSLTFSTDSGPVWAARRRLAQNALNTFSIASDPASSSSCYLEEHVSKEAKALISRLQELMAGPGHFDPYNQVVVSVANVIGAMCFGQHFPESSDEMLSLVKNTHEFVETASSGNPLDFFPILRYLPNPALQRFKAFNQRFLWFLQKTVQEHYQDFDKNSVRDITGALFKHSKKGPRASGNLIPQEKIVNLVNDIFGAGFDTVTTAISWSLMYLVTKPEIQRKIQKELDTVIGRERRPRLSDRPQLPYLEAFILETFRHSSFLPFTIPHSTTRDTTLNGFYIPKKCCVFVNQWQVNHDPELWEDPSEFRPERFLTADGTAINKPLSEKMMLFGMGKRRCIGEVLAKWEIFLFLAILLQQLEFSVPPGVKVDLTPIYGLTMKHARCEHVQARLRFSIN

Assay [4] can be described thus: Stat Signaling Pathway (AID 446; active = well fitted curve in either direction with a large enough effect, not every such curve was filed as active;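 note: ME-180 cervical cancer cells given 40 pM IL-6 alongside compound; SIE-controlled beta-lactamase reporter measured as 460/530 nm FRET emission ratio; % is set by controls: 0 for no effect and ±100 for the full control effect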). To be noted: ME-180 SIE beta-lactamase reporter, IL-6 stimulated, 5 h; at 7.69 µM (top of the series) unless noted. The method, boiled down: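 Emission at 460 and 530 nm (excitation 405 nm) reports SIE-controlled beta-lactamase in ME-180 cells. Cells received compound with 40 pM IL-6 for 5 hrs at 37 C; data scaled between 300 pM IL-6 and 125 nM JAK-inhibitor controls.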

Assay [5] deals with Glucocorticoid receptor (Homo sapiens) (UniProt P04150). Put plainly: GR-EFC Redistribution (AID 451). Note: potency is the fitted concentration of half-maximal effect. To be noted: CHO-K1 GR-EFC translocation, beta-gal luminescence, 2 h. The method, boiled down:
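CHO-K1 cells stably expressing nuclear-localized β-gal enzyme acceptor and GR fused C-terminally to the enzyme donor fragment; ligand-driven nuclear translocation restores β-gal by complementation. Compounds titrated up to 46 uM final, 2 h at 37 °C; luminescence read.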

The target of assay [6] is 3',5'-cyclic-AMP phosphodiesterase 4B (Homo sapiens) (UniProt Q07343). Put plainly: qHTS Assay for Inhibitors of PDE-IV (AID 607; active = well fitted activation curve with a large enough effect in the main read-out, with a control signal flat, not every such curve was filed as active; note: % of control where 0% means no effect). The settings on record: HEK293 ACTOne CNG channel cells, membrane potential fluorescence; series mostly up to 22.9 µM. The method, boiled down:
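The readout is membrane depolarisation from a cAMP-sensing CNG channel, detected with a potential dye at ex 535/em 590. Cells were HEK293-derived (endogenous PDE-IV) at 1000 cells/well, titrated up to 22.9 uM final.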

The target in assay [7] is Cytochrome P450 3A4 (Homo sapiens) (UniProt P08684). Description: qHTS Assay for Activators of Cytochrome P450 3A4 (AID 885; active = well fitted curve in the direction sought with a large enough effect; an effect the other way counts as inactive or inconclusive; note: nearly all actives have a fitted effect of over 65% in size). To be noted: recombinant CYP3A4, Luciferin-PPXE luminescence, 60 min; series mostly up to 57.1 µM. In outline: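 Activators are scored by enhanced luminescence from CYP3A4 conversion of luciferin-PPXE (25uM, equal to KM) to luciferin, after 60 min at RT with an NADPH-regenerating system.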
Chain of Cytochrome P450 3A4 (Homo sapiens) (P08684 whole entry, looked up): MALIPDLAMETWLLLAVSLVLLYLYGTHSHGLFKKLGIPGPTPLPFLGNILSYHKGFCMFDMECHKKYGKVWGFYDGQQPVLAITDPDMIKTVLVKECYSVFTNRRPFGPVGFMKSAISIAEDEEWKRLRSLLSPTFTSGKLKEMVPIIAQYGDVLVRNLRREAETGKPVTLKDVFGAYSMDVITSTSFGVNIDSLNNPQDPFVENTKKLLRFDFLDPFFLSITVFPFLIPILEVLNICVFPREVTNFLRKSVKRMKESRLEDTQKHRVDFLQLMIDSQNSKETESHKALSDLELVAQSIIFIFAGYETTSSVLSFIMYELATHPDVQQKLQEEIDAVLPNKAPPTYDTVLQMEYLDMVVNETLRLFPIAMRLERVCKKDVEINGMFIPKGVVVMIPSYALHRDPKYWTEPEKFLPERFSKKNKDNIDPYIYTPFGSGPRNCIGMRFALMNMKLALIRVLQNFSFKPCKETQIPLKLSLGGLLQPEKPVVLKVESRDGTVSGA

Assay [8] can be described thus: qHTS Assay for Lipid Storage Modulators (AID 1519). To be noted: Drosophila S3 cells, BODIPY lipid droplet/cell ratio, laser cytometry, cells loaded with oleic acid; for activity change, negative = inhibition: at 57.5 µM (top of the series). In outline:
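Cells seeded at 5,000 per well were treated with compounds over a concentration series and loaded with oleic acid (400 uM, as added). Lipid droplet fluorescence (488 nm excitation, 500-530 nm channel) was read by laser-scanning cytometry and normalized to 20 uM Triacsin C.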
(Quantitative high-throughput screening tests each substance at several concentrations.)

The nature of assay [9]: Primary qHTS for small molecule stabilizers of the endoplasmic reticulum resident proteome: Secreted ER Calcium Modulated Protein (SERCaMP) assay (AID 1508630; active = well fitted curve in the direction sought with a large enough effect; an effect the other way counts as inactive or inconclusive; note: % is set by controls: 0 for no effect and ±100 for the full control effect). The settings on record: SH-SY5Y GLuc-SERCaMP (Gaussia luciferase released on ER calcium loss) secretion, thapsigargin, luminescence; series mostly up to 38.4 µM. In outline:
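The SH-SY5Y reporter protocol was run at 3 concentrations up to 38.3 uM (primary) or 11 concentrations (follow-up): 16 h compound, 100 nM thapsigargin for 4 h, then extracellular luciferase luminescence.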

The target in assay [10] is Mitogen-activated protein kinase 10 (Mus musculus) (UniProt Q61831). Put plainly: JNK3 AlphaScreen Assay (AID 530; active = well fitted curve in either direction with a large enough effect, not every such curve was filed as active;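 note: kinase came from lysate of stimulated human HepG2 cells; % is set by controls: 0 for no effect and ±100 for the full control effect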). The settings on record: JNK3 lysate, c-Jun phosphorylation; series mostly up to 57.1 µM. The method, boiled down: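 Biotinylated GST-cJun(1-79) served as substrate for JNK3 in HepG2 lysates stimulated with IL-1beta and TNF-alpha. ATP was 10 uM final, pH 7.6. Ser73 phosphorylation was quantified by AlphaScreen (680 nm excitation).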
(In Alpha technology, singlet oxygen from a donor bead excites a nearby acceptor bead.)

Assay [11] deals with Cytochrome P450 2C19 (Homo sapiens) (UniProt P33261). Description: qHTS Assay for Inhibitors and Substrates of Cytochrome P450 2C19 (AID 899; active = well fitted curve in the direction sought with a large enough effect; an effect the other way counts as inactive or inconclusive; note: % is set by controls: 0 for no effect and ±100 for the full control effect; nearly all actives have a fitted effect of over 60% in size). To be noted: recombinant CYP2C19, luciferin-H EGE luminescence; series mostly up to 57.1 µM. In outline:
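Human CYP2C19 (5nM) with Luciferin-H EGE at 10uM (its KM) in 50mM KPO4 was preincubated with compound for 10 min at 37C. NADPH regeneration started a 60 min 37C reaction. Luciferin was read by luminescence, normalized to 57uM ketoconazole.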

For assay [12], the target named is Cytochrome P450 2D6 (Homo sapiens) (UniProt P10635). Put plainly: qHTS Assay for Inhibitors and Substrates of Cytochrome P450 2D6 (AID 891; active = well fitted curve in the direction sought with a large enough effect; an effect the other way counts as inactive or inconclusive; note: potency is the fitted concentration of half-maximal effect; nearly all actives have a fitted effect of over 60% in size). To be noted: recombinant CYP2D6, luciferin-ME EGE luminescence; series mostly up to 57.1 µM. In outline: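 Luminescent read-out of luciferin formed by 5 nM human CYP2D6 demethylating 30 uM Luciferin-ME EGE (Km level) over 60 min at room temperature after NADPH regeneration addition. Data normalized to full inhibition by 1.43 uM quinidine.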
Chain of Cytochrome P450 2D6 (Homo sapiens) (P10635 whole entry, looked up): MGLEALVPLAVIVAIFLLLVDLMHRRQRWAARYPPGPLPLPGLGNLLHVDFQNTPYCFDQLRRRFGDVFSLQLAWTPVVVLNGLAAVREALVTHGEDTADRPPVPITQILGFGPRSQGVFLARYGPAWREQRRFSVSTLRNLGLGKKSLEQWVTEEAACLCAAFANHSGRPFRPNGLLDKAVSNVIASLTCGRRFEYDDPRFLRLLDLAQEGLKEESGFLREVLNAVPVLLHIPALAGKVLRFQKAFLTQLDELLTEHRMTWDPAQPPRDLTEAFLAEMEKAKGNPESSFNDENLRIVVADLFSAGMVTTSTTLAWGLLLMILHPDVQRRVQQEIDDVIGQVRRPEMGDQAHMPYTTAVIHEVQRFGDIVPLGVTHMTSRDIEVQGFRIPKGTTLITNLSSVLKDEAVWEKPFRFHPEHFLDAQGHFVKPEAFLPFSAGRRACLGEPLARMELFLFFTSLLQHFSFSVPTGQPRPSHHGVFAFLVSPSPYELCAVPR

Assay [13] is described as follows: qHTS Assay for Identification of Small Molecule Agonists for Hypoxia Response Element Signaling Pathway (AID 914; active = well fitted activation curve with a large enough effect in the signal ratio, with a control signal flat, not every such curve was filed as active; the % refers to the signal ratio; note: % of control where 0% means no effect). To be noted: ME-180 (cervical carcinoma) HRE-bla reporter, beta-lactamase ratio, CoCl2, 17 h; activation: stronger effect = higher value. The method, boiled down:
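In Opti-MEM containing 0.5% dialyzed FBS and 10 mM HEPES, ME-180 HRE-bla cells received a compound titration and EC50 CoCl2. They were incubated 17 hours, then CCF4-loaded 2.5 hours at room temperature before ratio reading.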

Setting [14] is: measured here: cell count channel max response.
Setting [15] is: measured here: lipid channel max response.

Records with an inconclusive call do not appear. The source made the active and inactive calls. Unless noted, calls come from the whole dose curve.

Chain of Glucocorticoid receptor (Homo sapiens) (P04150 whole entry, looked up, the tested form may be a part): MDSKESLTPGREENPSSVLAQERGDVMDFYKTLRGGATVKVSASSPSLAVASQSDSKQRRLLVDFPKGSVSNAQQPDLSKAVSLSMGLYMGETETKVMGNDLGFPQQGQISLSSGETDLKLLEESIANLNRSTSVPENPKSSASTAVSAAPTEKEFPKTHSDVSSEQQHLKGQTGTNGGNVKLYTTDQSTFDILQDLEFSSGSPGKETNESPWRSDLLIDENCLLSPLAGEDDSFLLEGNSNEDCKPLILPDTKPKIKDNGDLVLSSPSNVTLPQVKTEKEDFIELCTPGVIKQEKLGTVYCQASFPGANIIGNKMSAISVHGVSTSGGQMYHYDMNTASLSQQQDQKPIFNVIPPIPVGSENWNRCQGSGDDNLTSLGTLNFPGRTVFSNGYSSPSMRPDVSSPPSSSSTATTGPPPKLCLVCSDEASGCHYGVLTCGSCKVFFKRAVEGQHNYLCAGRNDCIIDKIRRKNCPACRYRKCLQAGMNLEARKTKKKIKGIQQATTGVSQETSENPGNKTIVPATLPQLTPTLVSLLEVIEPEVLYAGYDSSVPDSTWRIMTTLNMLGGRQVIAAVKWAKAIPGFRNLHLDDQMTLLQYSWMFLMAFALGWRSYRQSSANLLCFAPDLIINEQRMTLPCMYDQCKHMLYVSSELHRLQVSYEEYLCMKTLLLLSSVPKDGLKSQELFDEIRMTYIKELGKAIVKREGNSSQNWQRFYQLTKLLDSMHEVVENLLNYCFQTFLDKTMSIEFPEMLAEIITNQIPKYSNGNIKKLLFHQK
Chain of Lysosomal acid glucosylceramidase (Homo sapiens) (P04062 whole entry, looked up): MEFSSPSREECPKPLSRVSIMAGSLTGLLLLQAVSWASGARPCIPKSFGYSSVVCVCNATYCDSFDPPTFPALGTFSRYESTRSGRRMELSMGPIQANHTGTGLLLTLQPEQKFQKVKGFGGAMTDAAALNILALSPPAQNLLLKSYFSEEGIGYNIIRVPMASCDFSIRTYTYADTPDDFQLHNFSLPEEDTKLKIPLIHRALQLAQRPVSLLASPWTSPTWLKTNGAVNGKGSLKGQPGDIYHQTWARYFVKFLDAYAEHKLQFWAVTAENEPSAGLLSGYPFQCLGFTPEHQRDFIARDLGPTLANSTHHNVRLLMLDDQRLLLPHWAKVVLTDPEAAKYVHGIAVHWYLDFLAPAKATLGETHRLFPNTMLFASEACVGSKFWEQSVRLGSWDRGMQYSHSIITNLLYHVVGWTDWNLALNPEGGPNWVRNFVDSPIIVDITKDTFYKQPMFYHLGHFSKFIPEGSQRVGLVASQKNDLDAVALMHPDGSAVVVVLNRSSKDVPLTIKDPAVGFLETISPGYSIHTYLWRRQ
Chain of 3',5'-cyclic-AMP phosphodiesterase 4B (Homo sapiens) (Q07343 whole entry, looked up): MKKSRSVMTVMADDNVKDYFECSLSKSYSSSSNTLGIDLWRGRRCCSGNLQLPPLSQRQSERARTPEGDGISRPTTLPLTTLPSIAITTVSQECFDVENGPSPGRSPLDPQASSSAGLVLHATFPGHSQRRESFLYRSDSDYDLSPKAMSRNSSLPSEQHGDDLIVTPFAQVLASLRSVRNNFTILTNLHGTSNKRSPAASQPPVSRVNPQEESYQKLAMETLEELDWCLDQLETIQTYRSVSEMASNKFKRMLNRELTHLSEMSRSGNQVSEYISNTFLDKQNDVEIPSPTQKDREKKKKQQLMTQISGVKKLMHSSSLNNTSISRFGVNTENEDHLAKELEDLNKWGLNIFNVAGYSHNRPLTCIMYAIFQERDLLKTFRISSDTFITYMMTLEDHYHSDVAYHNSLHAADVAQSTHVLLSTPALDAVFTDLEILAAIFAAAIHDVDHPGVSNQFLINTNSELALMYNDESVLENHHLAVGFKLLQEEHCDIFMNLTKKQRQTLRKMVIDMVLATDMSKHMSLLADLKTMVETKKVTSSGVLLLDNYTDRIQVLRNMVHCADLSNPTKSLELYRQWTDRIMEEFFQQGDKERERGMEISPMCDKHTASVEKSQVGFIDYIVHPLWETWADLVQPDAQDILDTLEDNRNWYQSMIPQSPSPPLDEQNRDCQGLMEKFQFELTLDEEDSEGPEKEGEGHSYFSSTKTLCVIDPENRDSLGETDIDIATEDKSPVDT
Chain of Cytochrome P450 2C19 (Homo sapiens) (P33261 whole entry, looked up): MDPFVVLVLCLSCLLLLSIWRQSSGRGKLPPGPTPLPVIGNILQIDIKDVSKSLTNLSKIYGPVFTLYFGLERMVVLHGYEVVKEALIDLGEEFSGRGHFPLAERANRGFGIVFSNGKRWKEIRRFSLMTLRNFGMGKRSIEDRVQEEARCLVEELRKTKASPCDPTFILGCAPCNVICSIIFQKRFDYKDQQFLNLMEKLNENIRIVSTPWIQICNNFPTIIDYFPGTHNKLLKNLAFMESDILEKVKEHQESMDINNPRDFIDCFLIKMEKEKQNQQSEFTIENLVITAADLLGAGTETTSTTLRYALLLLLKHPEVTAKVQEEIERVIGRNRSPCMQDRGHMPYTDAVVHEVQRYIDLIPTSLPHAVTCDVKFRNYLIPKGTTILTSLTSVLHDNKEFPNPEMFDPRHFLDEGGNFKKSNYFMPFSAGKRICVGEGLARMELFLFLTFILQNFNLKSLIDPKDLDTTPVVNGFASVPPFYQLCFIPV

For `O=C(Oc1ccccc1)N1CCC2(CC1)CN(c1ccncc1)C2`, the Potency is > 11.4 µM (inactive) in assay [1] and > 46 µM (inactive) in [5]. For the same compound, the activity change, negative = inhibition in assay [2] was -1.8% (inactive); in assay [8] it was 1.74% (inactive). The Potency entry in [3], in [6] and in assay [7] was “inactive” in each case. Also, the activity, negative = inhibition in assay [4] was -4.7% (inactive). Also, the max response in assay [8] (setting [14]) turned out to be 0.26%; in assay [8] (setting [15]) it was 4.81%. For the same compound, the result in assay [9] was inactive.

Consider `O=C(Nc1ccccc1)N1CC[C@@]2(CCCN(C(=O)c3cc(C(F)(F)F)cc(C(F)(F)F)c3)C2)C1`, for which the Potency in assay [1] was > 11.4 µM (inactive); in [3], 25.1 µM (active); in [5], > 46 µM (inactive). The values for the activity change, negative = inhibition in assay [2] and in assay [8] were -5.62% (inactive) and 4.15% (inactive), respectively. Moreover, in [4], the activity, negative = inhibition is -6.2% (inactive). Moreover, the Potency result in assay [10], in [6], in [7] and in assay [11] was “inactive” each time. Also, the max response in assay [8] (setting [14]) was -0.407%; in assay [8] (setting [15]), 6.94%. The outcome in [9] was inactive.

On to `COc1ccccc1CN1CCC2(CCNCC2)CC1`, for which the figures for the Potency in assay [1], in [5] and in assay [12] were > 11.4 µM (inactive), > 46 µM (inactive) and 0.0316 µM (active), respectively. The activity change, negative = inhibition is -18.9% (inactive) in assay [2] and -2.64% (inactive) in assay [8]. The Potency result in assay [3], in [10] and in [6] was “inactive” in each case. Further, the activity, negative = inhibition in [4] is 6.24% (inactive). Moreover, the max response was 1.08% in [8] (setting [14]) and -0.266% in assay [8] (setting [15]). Besides, the outcome in assay [9] was inactive.

Consider `O=C(c1csnn1)N1CCC2(CCCN(Cc3ccccc3)C2)CC1`, for which the Potency is > 11.4 µM (inactive) in [1], > 46 µM (inactive) in [5] and 1.26 µM (active) in [12]. Further, the activity change, negative = inhibition is 9.34% (inactive) in assay [2] and 3.37% (inactive) in [8]. The Potency result in [3], in assay [10] and in assay [6] was “inactive” each time. Moreover, the activity, negative = inhibition in assay [4] was -5.61% (inactive). The max response is 10.8% in assay [8] (setting [14]) and 18% in assay [8] (setting [15]). For the same compound, the result in assay [9] was inactive.

For the compound `CC(=O)N1CCC2(CCCN(Cc3ccccc3)C2)CC1`, the Potency was > 11.4 µM (inactive) in assay [1], > 46 µM (inactive) in assay [5] and 2.51 µM (active) in [12]. Also, the activity change, negative = inhibition in [2] is -3.56% (inactive); in [8], 2.49% (inactive). The Potency result in [3], in assay [10] and in [6] was “inactive” each time. Further, the activity, negative = inhibition in [4] is 9.01% (inactive). For the same compound, the max response is -0.297% in [8] (setting [14]) and 3.92% in assay [8] (setting [15]). Further, the outcome in assay [9] was inactive.

On to `COCC(=O)N1CCC2(CCCN(c3ncccn3)C2)CC1`, for which the Potency in assay [1] is > 11.4 µM (inactive); in assay [5] it was > 46 µM (inactive). For the same compound, the activity change, negative = inhibition in [2] was -5.71% (inactive); in [8], 7.95% (inactive). The Potency entry in assay [3], in assay [10] and in assay [6] was “inactive” each time. Also, the activity, negative = inhibition in [4] is -7.69% (inactive). Also, in assay [13], the activation is 11.9% (inactive). Further, the max response turned out to be 9.8% in [8] (setting [14]) and 21.8% in assay [8] (setting [15]). Also, the outcome in assay [9] was inactive.

On to `O=C(c1cccc(F)c1)N1CCC2(CCN(Cc3ccccc3)CC2)CC1`, for which the values for the Potency in assay [1], in assay [5] and in assay [12] were > 11.4 µM (inactive), > 46 µM (inactive) and 7.94 µM (active), respectively. Also, the activity change, negative = inhibition is -3.73% (inactive) in assay [2] and 2.97% (inactive) in [8]. Besides, the Potency result in [3], in assay [10] and in assay [6] was “inactive” in each case. The activity, negative = inhibition in assay [4] is 0.711% (inactive). In addition, the max response in assay [8] (setting [14]) stood at 6.47%; in assay [8] (setting [15]) it was 15.1%. In addition, the outcome in [9] was inactive.
